Inconclusive results are not listed. A call without a number means that no potency is given here. The source made the active and inactive calls. Calls follow the shape of the full dose curve.

This experiment can be described thus: p53 small molecule agonists, cell-based qHTS assay with rat liver microsomes (AID 1963578). The following applies: HCT-116 p53RE-bla, beta-lactamase ratio, 16 h; series mostly up to 66 µM. An excerpt:
U.S. Tox21 Program National Center for Advancing Translational Sciences [NCATS] Division of Preclinical Innovation [DPI] U.S. Environmental Protection Agency [EPA] National Institutes of Environmental Health Sciences [NIEHS] National Toxicology Program [NTP] U.S. Food and Drug Administration [FDA] Tox21 Assay Overview: p53, a tumor suppressor protein, is activated following cellular insult, including DNA damage and other cellular stresses. The activation of p53 regulates cell fate by inducing DNA repair, cell cycle arrest, apoptosis, or cellular senescence. The activation of p53, therefore, is a good indicator of DNA damage and other cellular stresses. […] The activation of the reporter gene under culture conditions can be detected by fluorescence intensity. This cell line was used to screen the Tox21 10K compound library in the condition of presence of rat liver microsomes and to identify agonists that activate the p53 signaling pathway after in vitro metabolic activation (Ooka et al., Archive of Toxicology 96:1975-1987, 2022).
Tox21 Assay Protocol Summary: The p53RE-bla cells were dispensed at 4,000cells/3ul/well in 1536-well black-clear bottom plates. After the assay plates were incubated at 37 C, 5% CO2 incubator for 5 hours, 23 nL of compounds dissolved in DMSO, positive controls or DMSO only was transferred to the assay plate. Following compound addition, 3 uL of rat liver microsomes (Molecular Toxicology, Boone, NC) at final concentration of 0.5 mg/mL and 1uL of Beta-Nicotinamide adenine dinucleotide 2-phosphate (NADPH) at final concentration of 0.5 mg/mL were transferred to the assay plate. The plates were incubated at 37 C for 16 hours. 1 uL of LiveBLAzer detection mixture was added to each well and the plates were incubated at room temperature in the dark for 2 h.
(Quantitative high-throughput screening tests each substance at several concentrations.)
Consider `O=C(/C=C/c1ccccc1)OCCCc1ccccc1`, for which the Potency result was “inactive”. Still for that read-out and setting: in the case of `O=C(O)Cc1cn(-c2ccccc2)nc1-c1ccc(Cl)cc1` it was “inactive”; in that of `CC1=C2[C@@H]([C@H](C)CC[C@H]2/C=C(\C)C(=O)O)[C@H](O)C1`, “inactive”; in that of `Oc1c(Br)cc(Br)c2cccnc12`, “inactive”. Regarding `O=[N+]([O-])c1c(Cl)cc(Cl)cc1Cl`, the Potency entry is “inactive”. Consider `C[N+]12CCC(CC1)C(OC(=O)C(O)(c1ccccc1)c1ccccc1)C2` (stereo not given), for which the Potency entry is “inactive”.

For the molecule `CN=C(N)NC(=O)Nc1c(C)cccc1C`, the Potency result is “inactive”. The same measure, in the same setting: in the case of `CCOc1cc(N)c(Cl)cc1C(=O)NCC1CN(Cc2ccc(F)cc2)CCO1` (stereo not given) it was “inactive”; in that of `Nc1ccc(C(=O)OCC(O)CO)cc1` (stereo not given), “inactive”. `O=C(Nc1ccc2c(O)c(N=Nc3ccc(N=Nc4ccc(S(=O)(=O)O)cc4)cc3)c(S(=O)(=O)O)cc2c1)c1ccccc1`: the Potency entry was “inactive”. Still for that read-out and setting: in the case of `CO[Si](C)(OC)c1ccccc1` it was “inactive”; in that of `COc1ccc2nc(SCc3ncc(C)c(OC)c3C)[nH]c2c1`, “inactive”. Regarding `CC(c1cc(C(C)(C)C)cc(C(C)(C)C)c1O)c1cc(C(C)(C)C)cc(C(C)(C)C)c1O`, the Potency result was “inactive”. Same read-out and setting: the value for `CCN(CC)CCSC(=O)C(c1ccccc1)c1ccccc1` was “inactive”; that for `Nc1ccc(C(=O)OCCCOC(=O)c2ccc(N)cc2)cc1` was “inactive”; that for `NC1CCN(c2cccc(Cl)n2)CC1` was “inactive”. Still for that read-out and setting: in the case of `C=CCCCCCCCCC=O` it was “inactive”. Turning to `N=c1ccn2c(n1)O[C@H]1[C@H](O)[C@@H](CO)O[C@H]12`, the Potency result is “inactive”. Still for that read-out and setting: the value for `CCCCC/C=C/CC(=O)OC` was “inactive”; that for `COCCOC(=O)C1=C(C)NC(C)=C(C(=O)OC/C=C/c2ccccc2)C1c1cccc([N+](=O)[O-])c1` (stereo not given) was “inactive”; that for `CC(C)=CC1CC(C)CCO1` (stereo not given) was “inactive”. Regarding `Cc1c(N)cccc1[N+](=O)[O-]`, the Potency result is “inactive”. As for `CN1CCC[C@@H]1Cc1c[nH]c2ccc(CCS(=O)(=O)c3ccccc3)cc12`, the Potency entry was “inactive”.

Regarding `O=C(Nc1cccc(C2=NCCN2)c1)Nc1cccc(C2=NCCN2)c1`, the activation was -1.12% [at 13.6 µM] (inactive). Regarding `CCCCCCCCOc1ccc(C(=O)O)cc1`, the Potency result was “inactive”.

Regarding `Cc1ccccc1C(=O)Nc1ccc(C(=O)N2CCCC(N(C)C)c3ccccc32)cc1` (stereo not given), the Potency result was “inactive”. Still for that read-out and setting: the value for `C=C(C)C(=O)OCCCC` was “inactive”. The same measure, in the same setting: the value for `OCC(O)[C@@H](O)[C@H](O)[C@H](O)CO[C@H]1O[C@H](CO)[C@@H](O)[C@H](O)[C@H]1O` (stereo not given in full) was “inactive”. On the same count and under the same terms, the value for `CCCC(C)C(=O)OCC` (stereo not given) was “inactive”; that for `CC(=O)C(C)=O` was “inactive”; that for `CC(CC(C#N)(c1ccccc1)C(C)C)N(C)C` (stereo not given) was “inactive”. As for `Nc1nc2c(ncn2COCCO)c(=O)[nH]1`, the Potency result is “inactive”. Regarding `C[C@@H]1O[C@@H](O[C@@H]2[C@@H](O)[C@H](OCCc3ccc(O)c(O)c3)O[C@H](CO[C@@H]3O[C@H](CO)[C@@H](O)[C@H](O)[C@H]3O)[C@H]2OC(=O)/C=C/c2ccc(O)c(O)c2)[C@H](O)[C@H](O)[C@H]1O`, the Potency entry was “inactive”. `O=C(NC1CCN(CCc2c[nH]c3ccccc23)CC1)c1ccccc1`: the Potency entry was “inactive”. Same read-out and setting: the value for `CC(=O)O[C@@H]1CC2CCC1(C)C2(C)C` (stereo not given in full) was “inactive”; that for `CCOC(=O)c1cccnc1` was “inactive”. For `CCCC1CCCC(=O)O1` (stereo not given), the Potency result was “inactive”.

Regarding `CC/C=C\CCCCO`, the Potency entry was “inactive”. Turning to `C[C@]12CCC(=O)C=C1CC[C@@H]1[C@@H]2CC[C@@]2(C)[C@H]1CC[C@]2(O)C(=O)CO`, the Potency result was “inactive”.

In the case of `COC(C)(OC)OC`, the Potency entry is “inactive”.

Source of the values: PubChem BioAssay (Tox21).
